“And” between values parts separate entries of the source, which are not always exact repeats. Identical values can stand only once. The campaign covered roughly 260,000 compounds. About 1,500 (0.58%) were called active. Another 5% or so got no clear call; they are omitted.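 The calls were made as follows: active = inhibition above a set limit at one or more doses, reproduced on every date tested; inconclusive = results disagree between test dates, or hit never tested in dose response; inactive = the rest.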 These entries were drawn from the full list. Measured potencies and affinities stand elsewhere.
The compounds below were run against Virion infectivity factor (Human immunodeficiency virus type 1 group M subtype B (isolate BH10)) + Virion infectivity factor (Human immunodeficiency virus type 1 group M subtype B (isolate BRU/LAI)) + Virion infectivity factor (Human immunodeficiency virus type 1 group M subtype B (isolate PCV12)) + Virion infectivity factor (Human immunodeficiency virus type 1 group M subtype B (isolate HXB2)) + DNA dC->dU-editing enzyme APOBEC-3G (Homo sapiens) (UniProt P69720+P69721+P69722+P69723+Q9HC16) (assay: HIV-1 Vif–A3G interaction blockers – biochemical, TR-FRET, GST-Vif 1-94, biotin-A3G peptide, dose response retest, primary screen (AID 1117319;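 also: Vif residues 1-94 fused to GST binding biotinylated APOBEC3G peptide 110-148; 0% = full assay without inhibitor and 100% = GST in place of GST-Vif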)). Settings: TR-FRET GST-Vif / biotin-A3G peptide binding; active compounds read high.

Compound	inhibition
CN(CCc1ccccn1)S(=O)(=O)c1ccc(F)cc1	1.96% (inactive)
Cc1cc2c(Nc3ccc(O)cc3)ncnc2s1	-0.33% (inactive)
N#CC(C#N)=C1NC2(CCCC2)Cc2ccccc21	1.13% (inactive)
Cc1ccc(Nc2nc(N)nc(CN3CCN(Cc4ccc5c(c4)OCO5)CC3)n2)cc1C	3.16% (inactive)
CC(C)(O)C#Cc1ccc(C(=O)NCc2ccccc2)s1	6.16% (inactive)
Cc1cccc(Oc2nc(-c3cccc([N+](=O)[O-])c3)nc3ccccc23)c1C	-5.88% (inactive)
Cc1ccc(NC2=NC(c3ccc(F)cc3)n3c(nc(C)cc3=O)N2)cc1 (configuration not stated)	5.66% (inactive)
CC(C)(C)OC(=O)NCCCC[C@H](NC(=O)c1nc[nH]c1C(=O)N[C@@H](CCCCNC(=O)OC(C)(C)C)C(=O)OC(C)(C)C)C(=O)OC(C)(C)C	-5.41% (inactive)
CC(=O)N1CCN(C(=O)CCC(=O)O)CC1	-4.74% (inactive)
Cc1ccccc1N(CC(=O)NCCSCc1ccco1)S(C)(=O)=O	3.05% (inactive)
Cc1ccc(C)c(N(CC(=O)NCCSCc2ccco2)S(C)(=O)=O)c1	12% (inactive)
Cc1ccc(N(CC(=O)NCCSCc2ccco2)S(=O)(=O)c2ccc(C)cc2)cc1	-4.1% (inactive)
COc1ccc(N(CC(=O)NCCSCc2ccco2)S(=O)(=O)c2ccc(C)cc2)cc1	-1.79% (inactive)
O=C(CSc1nc2[nH]ncc2c(=O)[nH]1)Nc1cc(C(F)(F)F)ccc1Cl	3.21% (inactive)
COc1ccc(CCNC(=O)CCSc2nc(-c3ccco3)cc(C(F)(F)F)n2)cc1	2.48% (inactive)
CNC(=O)OCc1nc(SSC(C)(C)C)n(C)c1COC(=O)NC	-4.09% (inactive)
O=C(c1c(Cl)cccc1Cl)N1CCN(c2ccccn2)CC1	3.31% (inactive)
CCOc1ccc2[nH]c(=O)c(CN(Cc3ccco3)C(CC)c3nnnn3Cc3ccccc3)cc2c1 (configuration not stated)	4.17% (inactive) and 12.4% (inactive)
CCC(c1nnnn1Cc1ccccc1)N(Cc1ccco1)Cc1cc2cc(OC)ccc2[nH]c1=O (configuration not stated)	6.8% (inactive) and 6.79% (inactive)
CCOC(=O)c1cc(NC(=O)CNCC(c2ccccc2)N(C)C)cc(C(=O)OCC)c1 (configuration not stated)	-3.03% (inactive)
O=C1NC(Cc2ccccc2)c2nc3ccccc3c(=O)n2-c2cc3ccccc3cc21 (configuration not stated)	0.54% (inactive)
CC1NC(=O)NC1CCCCCC(=O)Nc1ccc(F)c(Cl)c1 (configuration not stated)	-8.82% (inactive)
CCc1cccc(NC(=O)CCSCCC(=O)Nc2cccc(CC)c2)c1	-3.74% (inactive)

Compound	inhibition
Cc1ccc(NC(=O)CCC(=O)Nc2ccc(C)cc2)cc1	2.94% (inactive)
Cc1c(Cl)cccc1NC(=O)CCCCCN1C(=O)CCC1=O	-0.64% (inactive)
Cc1c(F)cccc1NC(=O)CSCC(=O)Nc1ccccc1	4.77% (inactive)
CC1NC(=O)NC1CCCCCC(=O)NCCc1ccccc1 (configuration not stated)	31.4% (inactive)
COC(=O)c1cccc(NC(=O)CSCc2ccccc2)c1	6.61% (inactive)
O=C(Nc1ccsc1C(=O)N1CCCC1)c1ccccc1	-3.04% (inactive)
CCOc1cccc(C2C(C#N)=C(N)Oc3cc(C)n(Cc4ccccn4)c(=O)c32)c1OCC (configuration not stated)	14.3% (inactive)
CCOC(=O)c1nn(-c2ccc(C)cc2)c(=O)cc1OCC(=O)Nc1cccc(C)c1	-4.53% (inactive)
COC(=O)c1c(NC(=O)c2ccco2)sc2c1CC(C)(C)NC2(C)C	-5.88% (inactive)
CN(c1ccccc1)P(=O)(N(C)c1ccccc1)N(C)c1ccccc1	-2.89% (inactive)
CCCCNC(=O)CCn1nc(-c2ccccc2)c2ccccc2c1=O	-4.86% (inactive)
COc1ccc(-c2cc(-c3n[nH]c(=S)n3-c3cccc4ccccc34)[nH]n2)cc1	32.6% (inactive)
Cc1ccn2c(-c3csc(NCc4ccco4)n3)c(C)nc2c1	16.9% (inactive)
Cc1nc2ccccn2c1-c1csc(NCc2ccco2)n1	5.14% (inactive)
CC(=O)Oc1ccccc1/C=C1\CCOC1=O	13.1% (inactive)
O=C(NCCN1C(=O)S/C(=C\c2ccc(Cl)c(Cl)c2)C1=O)c1cnccn1	20.5% (inactive)
O=C(c1cc([N+](=O)[O-])ccc1N1CCOCC1)N1CCN(c2ccc([N+](=O)[O-])cc2)CC1	11.3% (inactive)
COc1ccccc1CNC(=O)c1csc2c1CCCC2	10.6% (inactive)
O=C(NCc1ccccc1)c1csc2c1CCCCC2	-0.06% (inactive)
[O-]/C(=C(\C(=S)Nc1ccc(SC(F)F)cc1)[n+]1ccccc1)c1ccc(Cl)cc1Cl	-10.3% (inactive)
COc1cccc(OC)c1C(=O)Nc1nc(-c2ccccc2)cs1	-5.24% (inactive)
CC(NC(=O)COc1ccccc1Cl)c1ccccc1 (configuration not stated)	-5.9% (inactive)
CCn1c(SCC(=O)NNC(=O)c2ccc(OC)cc2)nnc1-c1ccco1	-0.44% (inactive)

Compound	inhibition
CC(=O)Nc1ccc(/C(N=Nc2ccccc2)=N/N=C(N)N)cc1	16.3% (inactive)
Oc1ccc(/C=N\Nc2nncc(-c3ccccc3)n2)cc1	-5.32% (inactive)
O=C1c2cc(Br)ccc2OC2C=CC=CC12 (configuration not stated)	-11.4% (inactive)
COc1cccc(CNCCc2c[nH]c3ccccc23)c1OCc1ccc(F)cc1	1.44% (inactive)
COc1cc(CNCCc2c[nH]c3ccccc23)ccc1OCc1ccc(F)cc1	12.4% (inactive)
COc1ccc(C(=Cc2cc(OC)c(OC)cc2[N+](=O)[O-])C(=O)O)cc1	2.43% (inactive)
CCOC(=O)c1cc2c(C)n(-c3ccc(OCC)cc3)c(C)c2ccc1=O	27.2% (inactive)
O=[N+]([O-])c1c(O)c(Cl)cc(Cl)c1Cl (tested in a mixture with another compound)	-1.68% (inactive)
O=C(O)C1Nc2c(Cl)cc(Cl)cc2C2C=CCC12 (configuration not stated)	63.7% (inactive)
O=C(O)C1Nc2c(C(F)(F)F)ccc(Cl)c2C2C=CCC12 (configuration not stated)	24.9% (inactive)
Cc1noc(C)c1COC(=O)c1cnc(Cl)c(Cl)c1	3.39% (inactive)
O=C(O)C12CC3CC(C1)CC(n1cnc(Cl)n1)(C3)C2	23.7% (inactive)
Cc1nnc(Oc2ccccc2F)c2ccccc12	0.32% (inactive)
Cc1cc(C)c2c(c1)C1C=CCC1C(c1ccc(S(=O)(=O)N3CCOCC3)cc1)N2 (configuration not stated)	27.8% (inactive) and -8.85% (inactive)
Cc1cc(C)c(NC(=O)c2ccc(S(=O)(=O)N3CCOCC3)cc2)c(C)c1	-5.2% (inactive)
Cc1ccc(CN2CC(C(=O)Nc3cccc(S(=O)(=O)N4CCCCC4)c3)CC2=O)cc1 (configuration not stated)	14.4% (inactive)
COc1ccc(-c2cc(C(=O)N/N=C/c3ccc4c(c3)OCO4)c3ccccc3n2)c(OC)c1	-3.1% (inactive)
COc1ccc(/C=N/NC(=O)c2cc(-c3ccccc3OC)nc3ccccc23)cc1COC(C)=O	-2.13% (inactive)
CC(C)(C)c1cc(C(=O)Nc2ccccc2)ccn1	11.4% (inactive)
Cc1ccccc1C(=O)O/N=C(\c1ccccc1)c1ccccn1	5.71% (inactive)
O=C(O)c1ccc2c(c1)-c1cc(C(=O)O)ccc1S2(=O)=O	-4.26% (inactive)
Cc1ccn2cc(C34CC5CC(CC(C5)C3)C4)nc2c1	17% (inactive)
Cc1nonc1-c1csc(N)n1	-6.95% (inactive)

Compound	inhibition
COc1cc(NC(=O)CSc2ccc(-c3ccco3)nn2)cc(OC)c1	0.78% (inactive)
CCC(=O)OCCNc1cc(SCCC(=O)OC)c2nonc2c1[N+](=O)[O-]	20% (inactive)
CC(C)CCSc1cc(NCCO)c([N+](=O)[O-])c2nonc12	-1.66% (inactive)
CN(CCO)c1cc(Sc2nc3ccccc3s2)c2nonc2c1[N+](=O)[O-]	1.28% (inactive)
CCN(CC)c1cc(NCCO)c([N+](=O)[O-])c2nonc12	0.97% (inactive)
CCC(=O)OCCNc1cc(Sc2nccn2C)c2nonc2c1[N+](=O)[O-]	-4.53% (inactive)
CC(=O)OCCCNc1cc(Sc2ccc(C)cc2)c2nonc2c1[N+](=O)[O-]	15.4% (inactive)
Cc1ccc(Sc2cc(NCCCO)c([N+](=O)[O-])c3nonc23)cc1	9.02% (inactive)
CCC(=O)OCCNc1cc(Sc2nc3ccccc3s2)c2nonc2c1[N+](=O)[O-]	5.25% (inactive)
CCCN1CCc2c(sc(NC(=O)CCS(=O)(=O)c3ccccc3)c2C(N)=O)C1	0.13% (inactive)
CCOC(NC(=O)c1ccccc1)C(NC(=O)c1ccccc1)OCC (configuration not stated)	-1.18% (inactive)
COc1ccccc1CC(O)CC1c2c(cc3c(c2OC)OCO3)CCN1C (configuration not stated)	-0.54% (inactive)
CC(=O)c1cc(C)ccc1OC(=O)c1cccc2nc(C)oc12	3.65% (inactive)
COC(=O)c1ccccc1N=Nc1c(C)n[nH]c1C	-7.02% (inactive)
COC(=O)CN1C(=O)C2(OCCCO2)c2cc(Br)ccc21	-2.05% (inactive) and -8.37% (inactive)
CN1CCN(C(=O)c2cc3c(C(F)(F)F)nn(C)c3s2)CC1	6.37% (inactive)
O=C(COc1ccc(Cl)cc1Cl)N(Cc1ccco1)C1CCS(=O)(=O)C1 (configuration not stated)	-2.82% (inactive)
O=C(Cc1c(F)cccc1Cl)N1CCN(S(=O)(=O)c2cccc(F)c2)CC1	-1.72% (inactive)
O=C(O)C1CC=CCC1C(=O)N1CCc2ccccc21 (configuration not stated)	23.4% (inactive)
O=C(C1CCCCC1)N1CCc2ccccc21	3.73% (inactive)
CCN(CC)S(=O)(=O)c1ccc(OCC(=O)NC(=O)Cc2ccccc2)c([N+](=O)[O-])c1	1.51% (inactive)
O=C(c1ccccc1)c1ccc(OCCO)cc1	-4% (inactive)
C=C(c1ccc(OC)cc1)c1ccc(OC)cc1	13.2% (inactive)
